The subject of experiment [1] is Tyrosine-protein kinase ABL1 (Homo sapiens), P00519 [T315I]. The settings on record: at 1 µM.
The subject of experiment [2] is Tyrosine-protein kinase ABL1 (Homo sapiens), P00519 [Y253F]. The settings on record: at 0.1 µM.
For experiment [3] the test system is unchanged. The settings on record: at 1 µM.
The target of experiment [4] is Tyrosine-protein kinase ABL1 (Homo sapiens) (UniProt P00519). The settings on record: at 0.1 µM.
For experiment [5] the target is unchanged. The settings on record: at 1 µM.
Experiment [6] concerns the target ALK tyrosine kinase receptor (Homo sapiens) (UniProt Q9UM73). The conditions noted are these: at 0.1 µM.
For experiment [7] the target is unchanged. The settings on record: at 1 µM.
Experiment [8] deals with Tyrosine-protein kinase ABL2 (Homo sapiens) (UniProt P42684). The settings on record: at 0.1 µM.
Chain of Tyrosine-protein kinase ABL2 (Homo sapiens) (P42684 whole entry): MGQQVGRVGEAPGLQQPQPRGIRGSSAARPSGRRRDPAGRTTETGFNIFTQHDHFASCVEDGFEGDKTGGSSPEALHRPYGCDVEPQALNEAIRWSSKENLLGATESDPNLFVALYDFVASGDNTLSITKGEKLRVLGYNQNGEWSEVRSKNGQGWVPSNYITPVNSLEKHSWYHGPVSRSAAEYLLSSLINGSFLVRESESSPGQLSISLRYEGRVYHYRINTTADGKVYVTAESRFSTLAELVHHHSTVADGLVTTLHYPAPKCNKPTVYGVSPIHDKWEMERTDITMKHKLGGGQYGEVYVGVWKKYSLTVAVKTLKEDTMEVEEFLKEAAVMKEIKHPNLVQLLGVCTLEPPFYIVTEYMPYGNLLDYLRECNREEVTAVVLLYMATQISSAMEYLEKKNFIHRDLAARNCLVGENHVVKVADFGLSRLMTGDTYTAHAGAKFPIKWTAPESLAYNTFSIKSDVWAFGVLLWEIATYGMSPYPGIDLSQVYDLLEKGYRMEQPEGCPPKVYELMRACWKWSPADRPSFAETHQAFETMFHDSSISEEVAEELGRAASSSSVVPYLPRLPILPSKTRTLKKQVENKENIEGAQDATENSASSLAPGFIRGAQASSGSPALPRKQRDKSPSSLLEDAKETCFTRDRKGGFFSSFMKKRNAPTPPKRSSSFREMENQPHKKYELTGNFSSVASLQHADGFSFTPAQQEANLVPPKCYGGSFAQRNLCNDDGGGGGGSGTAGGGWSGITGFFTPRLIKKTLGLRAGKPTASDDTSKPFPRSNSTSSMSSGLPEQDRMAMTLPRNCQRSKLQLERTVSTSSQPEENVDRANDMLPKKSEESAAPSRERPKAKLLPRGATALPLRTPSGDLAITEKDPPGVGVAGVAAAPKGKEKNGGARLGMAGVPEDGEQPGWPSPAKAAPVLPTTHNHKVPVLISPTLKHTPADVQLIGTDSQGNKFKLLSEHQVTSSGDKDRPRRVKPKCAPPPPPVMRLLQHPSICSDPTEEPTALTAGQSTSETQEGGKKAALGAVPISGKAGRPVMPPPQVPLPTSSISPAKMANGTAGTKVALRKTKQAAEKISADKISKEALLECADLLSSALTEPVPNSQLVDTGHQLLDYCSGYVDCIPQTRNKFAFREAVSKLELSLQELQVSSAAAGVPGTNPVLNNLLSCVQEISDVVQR
The target is the same in experiment [9]. The conditions noted are these: at 1 µM.
Experiment [10] deals with Tyrosine-protein kinase receptor UFO (Homo sapiens) (UniProt P30530). The conditions noted are these: at 0.1 µM.
Chain of Tyrosine-protein kinase receptor UFO (Homo sapiens) (P30530 whole entry): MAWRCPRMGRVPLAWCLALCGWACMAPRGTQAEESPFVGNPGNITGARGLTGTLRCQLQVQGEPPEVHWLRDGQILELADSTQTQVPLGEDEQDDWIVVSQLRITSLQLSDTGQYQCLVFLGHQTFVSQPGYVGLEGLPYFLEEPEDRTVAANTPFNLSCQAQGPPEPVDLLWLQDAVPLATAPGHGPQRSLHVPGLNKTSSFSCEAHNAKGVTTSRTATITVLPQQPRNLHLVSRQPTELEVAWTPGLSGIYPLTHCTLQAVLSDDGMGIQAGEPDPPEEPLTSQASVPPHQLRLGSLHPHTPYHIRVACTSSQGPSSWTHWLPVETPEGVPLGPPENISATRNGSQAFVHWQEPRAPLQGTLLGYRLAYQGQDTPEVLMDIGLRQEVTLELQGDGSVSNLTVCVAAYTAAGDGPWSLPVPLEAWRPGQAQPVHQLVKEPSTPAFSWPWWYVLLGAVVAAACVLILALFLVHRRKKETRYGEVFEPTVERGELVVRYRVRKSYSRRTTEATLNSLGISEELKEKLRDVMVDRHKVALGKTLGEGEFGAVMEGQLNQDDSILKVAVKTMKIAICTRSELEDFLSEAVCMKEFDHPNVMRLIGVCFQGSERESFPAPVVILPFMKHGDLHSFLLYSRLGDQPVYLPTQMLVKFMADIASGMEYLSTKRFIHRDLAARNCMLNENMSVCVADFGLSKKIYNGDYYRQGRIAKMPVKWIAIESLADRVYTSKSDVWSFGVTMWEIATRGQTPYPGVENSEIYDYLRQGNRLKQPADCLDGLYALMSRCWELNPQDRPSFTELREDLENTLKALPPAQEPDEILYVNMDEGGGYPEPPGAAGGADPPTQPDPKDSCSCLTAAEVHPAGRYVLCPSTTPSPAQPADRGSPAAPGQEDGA
The target is the same in experiment [11]. The settings on record: at 1 µM.
The target in experiment [12] is Tyrosine-protein kinase Blk (Homo sapiens) (UniProt P51451). The conditions noted are these: at 0.1 µM.
Chain of Tyrosine-protein kinase Blk (Homo sapiens) (P51451 2-505 limits assumed): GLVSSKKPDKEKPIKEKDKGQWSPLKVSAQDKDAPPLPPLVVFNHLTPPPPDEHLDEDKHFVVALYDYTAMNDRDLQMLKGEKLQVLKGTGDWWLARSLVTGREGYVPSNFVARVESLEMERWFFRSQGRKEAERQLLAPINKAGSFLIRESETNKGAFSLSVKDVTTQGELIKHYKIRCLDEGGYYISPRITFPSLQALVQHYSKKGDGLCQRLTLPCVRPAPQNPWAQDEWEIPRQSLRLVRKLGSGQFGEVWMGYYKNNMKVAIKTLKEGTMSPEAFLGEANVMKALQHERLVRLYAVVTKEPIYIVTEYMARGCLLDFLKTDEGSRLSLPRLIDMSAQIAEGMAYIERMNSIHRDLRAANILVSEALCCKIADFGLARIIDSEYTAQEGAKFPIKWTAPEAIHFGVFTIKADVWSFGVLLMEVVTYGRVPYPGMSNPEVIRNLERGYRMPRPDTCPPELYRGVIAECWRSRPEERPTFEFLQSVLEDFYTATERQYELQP
For experiment [13] the target is unchanged. The settings on record: at 1 µM.
The target in experiment [14] is T1, Cytoplasmic tyrosine-protein kinase BMX (Homo sapiens) (UniProt P51813).
T1 sequence (whole entry): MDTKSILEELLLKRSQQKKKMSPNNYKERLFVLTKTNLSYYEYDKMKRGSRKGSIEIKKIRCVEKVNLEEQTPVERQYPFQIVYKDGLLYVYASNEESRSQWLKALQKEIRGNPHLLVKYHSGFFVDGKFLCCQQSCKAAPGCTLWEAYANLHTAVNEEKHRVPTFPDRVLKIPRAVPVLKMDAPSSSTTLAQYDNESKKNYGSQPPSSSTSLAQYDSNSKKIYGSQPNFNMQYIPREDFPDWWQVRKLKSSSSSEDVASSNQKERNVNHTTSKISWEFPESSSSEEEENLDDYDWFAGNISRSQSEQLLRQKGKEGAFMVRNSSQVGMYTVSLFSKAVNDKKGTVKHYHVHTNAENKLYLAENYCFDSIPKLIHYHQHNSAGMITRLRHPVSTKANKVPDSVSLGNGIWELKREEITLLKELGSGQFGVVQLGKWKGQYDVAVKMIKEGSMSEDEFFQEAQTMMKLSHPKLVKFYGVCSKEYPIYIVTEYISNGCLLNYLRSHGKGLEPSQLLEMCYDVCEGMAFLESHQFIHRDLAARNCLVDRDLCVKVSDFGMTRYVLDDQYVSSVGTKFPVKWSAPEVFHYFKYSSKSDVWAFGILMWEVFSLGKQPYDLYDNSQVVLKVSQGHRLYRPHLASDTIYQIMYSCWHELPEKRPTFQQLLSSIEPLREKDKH
The settings on record: at 0.1 µM.

For experiment [15], the target named is T1, Cytoplasmic tyrosine-protein kinase BMX (Homo sapiens). The conditions noted are these: at 1 µM.
The target of experiment [16] is Protein-tyrosine kinase 6 (Homo sapiens) (UniProt Q13882). The settings on record: at 0.1 µM.
Chain of Protein-tyrosine kinase 6 (Homo sapiens) (Q13882 whole entry, looked up): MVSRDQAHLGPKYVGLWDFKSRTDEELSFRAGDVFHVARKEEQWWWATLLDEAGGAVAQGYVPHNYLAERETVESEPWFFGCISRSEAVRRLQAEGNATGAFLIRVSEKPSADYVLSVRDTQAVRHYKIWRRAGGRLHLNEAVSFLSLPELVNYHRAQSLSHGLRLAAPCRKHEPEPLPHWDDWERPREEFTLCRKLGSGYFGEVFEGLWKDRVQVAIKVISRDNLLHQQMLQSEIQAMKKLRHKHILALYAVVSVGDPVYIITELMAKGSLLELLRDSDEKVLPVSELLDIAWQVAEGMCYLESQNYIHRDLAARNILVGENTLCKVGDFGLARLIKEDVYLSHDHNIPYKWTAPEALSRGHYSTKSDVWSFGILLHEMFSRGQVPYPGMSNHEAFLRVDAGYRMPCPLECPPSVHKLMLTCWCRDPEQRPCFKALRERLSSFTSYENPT
Experiment [17] shares this target. The settings on record: at 1 µM.
In experiment [18] the target is Tyrosine-protein kinase BTK (Homo sapiens) (UniProt Q06187). The settings on record: at 0.1 µM.
Chain of Tyrosine-protein kinase BTK (Homo sapiens) (Q06187 whole entry): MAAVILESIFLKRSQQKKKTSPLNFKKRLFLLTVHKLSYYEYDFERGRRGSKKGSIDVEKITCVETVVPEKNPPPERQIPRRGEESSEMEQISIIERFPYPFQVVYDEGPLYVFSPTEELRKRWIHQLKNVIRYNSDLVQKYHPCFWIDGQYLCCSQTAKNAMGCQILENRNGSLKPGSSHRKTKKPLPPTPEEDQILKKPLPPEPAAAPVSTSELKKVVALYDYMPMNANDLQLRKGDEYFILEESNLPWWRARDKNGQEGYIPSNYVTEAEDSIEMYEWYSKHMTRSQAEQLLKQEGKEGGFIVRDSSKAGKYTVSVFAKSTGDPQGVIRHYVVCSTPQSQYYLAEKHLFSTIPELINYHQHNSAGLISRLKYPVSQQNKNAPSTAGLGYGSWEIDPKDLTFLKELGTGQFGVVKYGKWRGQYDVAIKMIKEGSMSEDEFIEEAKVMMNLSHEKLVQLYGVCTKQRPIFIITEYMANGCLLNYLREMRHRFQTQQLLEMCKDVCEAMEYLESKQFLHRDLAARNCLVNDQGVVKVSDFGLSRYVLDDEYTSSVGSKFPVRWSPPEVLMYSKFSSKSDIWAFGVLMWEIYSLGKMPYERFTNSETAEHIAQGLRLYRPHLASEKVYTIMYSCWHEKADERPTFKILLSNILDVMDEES
Experiment [19] shares this target. The conditions noted are these: at 1 µM.
Experiment [20] concerns the target Tyrosine-protein kinase CSK (Homo sapiens) (UniProt P41240). The settings on record: at 0.1 µM.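 Note: value given is the averaged percent inhibition of CSK kinase activity, from the GSK PKIS kinase inhibitor set screening panel.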

Chain of Tyrosine-protein kinase CSK (Homo sapiens) (P41240 2-450 limits assumed): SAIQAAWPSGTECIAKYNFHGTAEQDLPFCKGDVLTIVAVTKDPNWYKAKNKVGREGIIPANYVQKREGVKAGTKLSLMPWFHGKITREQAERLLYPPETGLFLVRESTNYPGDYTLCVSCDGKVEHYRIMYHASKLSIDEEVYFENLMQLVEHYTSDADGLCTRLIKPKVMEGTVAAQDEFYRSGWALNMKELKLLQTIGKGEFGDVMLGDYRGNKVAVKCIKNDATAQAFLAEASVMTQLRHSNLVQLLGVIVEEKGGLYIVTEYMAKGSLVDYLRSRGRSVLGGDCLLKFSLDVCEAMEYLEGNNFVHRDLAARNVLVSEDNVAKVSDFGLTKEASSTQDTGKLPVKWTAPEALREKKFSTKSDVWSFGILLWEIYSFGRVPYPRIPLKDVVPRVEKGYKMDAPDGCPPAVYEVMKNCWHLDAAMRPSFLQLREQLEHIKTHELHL

Regarding `CC1(C)CC(n2cnc(-c3ccc(F)cc3)c2-c2ccnc(N)n2)CC(C)(C)N1`, the inhibition in experiment [1] is 4.98%; in [2] it was 8%; in experiment [3], 5.3%; in experiment [4] it was -0.56%; in [5], 4.28%; in experiment [6], -0.41%. In addition, the inhibition was 1.55% in experiment [7]; -1.89% in experiment [8]; 1.01% in experiment [9]; -0.07% in [10]; 1.58% in [11]; 0.51% in [12]. For the same compound, the inhibition in [13] was 1.43%; in experiment [14] it was -2.57%; in [15], 1.06%; in experiment [16] it was -2.17%; in experiment [17], 1.66%; in experiment [18] it was -1.42%. Further, the inhibition in experiment [19] was -1.35%; in experiment [20] it was -0.2%.
As to `COc1cc(Nc2ncc(-c3ccccc3)o2)cc(OC)c1`, the inhibition is 13.2% in [1]; 13.2% in experiment [2]; 50.9% in experiment [3]; 8.41% in [4]; 35.4% in [5]; 2.73% in [6]. For the same compound, the inhibition was 4.06% in experiment [7]; 5.68% in experiment [8]; 29.4% in [9]; -6.45% in [10]; -6.19% in experiment [11]; 4.37% in experiment [12]. Besides, the inhibition in experiment [13] was 20.1%; in [14], 3.71%; in experiment [15], 6.51%; in experiment [16] it was 0.81%; in experiment [17] it was 7.86%; in [18] it was -1.03%. The inhibition was 0.87% in experiment [19] and 3.66% in experiment [20].
Take `CCOc1ccc2c(-c3ccnc(Nc4cc(OC)cc(C(F)(F)F)c4)n3)cnn2n1`: the inhibition in experiment [1] was 3.15%; in experiment [2], 2.66%; in experiment [3] it was 7.81%; in [4], 5.8%; in experiment [5], 11.5%; in [6] it was -0.08%. The inhibition was 1.27% in [7]; 6.07% in experiment [8]; 9.53% in [9]; 0.45% in experiment [10]; -1.43% in [11]; 0.5% in experiment [12]. In addition, the inhibition in experiment [13] is 4.83%; in experiment [14], -3.75%; in [15], 2.82%; in experiment [16], 1.51%; in experiment [17] it was 2.17%; in experiment [18], -0.58%. The inhibition in experiment [19] was -0.1%; in experiment [20] it was -0.12%.
`CCN1CCC(C(=O)Nc2n[nH]c3nnc(-c4cccc(F)c4F)cc23)CC1`: the inhibition was 1.7% in [1]; -0.98% in [2]; -1.38% in experiment [3]; 0.49% in experiment [4]; 0.51% in [5]; 0.15% in experiment [6]. The inhibition in experiment [7] came out at 1.71%; in [8], 1.05%; in experiment [9] it was 1.43%; in experiment [10] it was 1.6%; in experiment [11], 2.22%; in experiment [12], 0.62%. Moreover, the inhibition in experiment [13] is 2.33%; in experiment [14] it was -0.1%; in [15], 1.04%; in experiment [16] it was -0.63%; in experiment [17], -0.63%; in experiment [18], 0%. Moreover, the figures for the inhibition in experiment [19] and in experiment [20] were -0.5% and 2.49%, respectively.
With `c1ccc(-c2n[nH]cc2-c2ccnc(-c3ccc(OCCn4ccnc4)cc3)c2)nc1`, the inhibition in [1] is 7.34%; in experiment [2], 31.8%; in [3], 78.8%; in experiment [4], 30.5%; in experiment [5], 68.8%; in experiment [6], -0.73%. Further, the inhibition in [7] is 3.68%; in experiment [8], 5.73%; in experiment [9], 56.4%; in experiment [10], -0.5%; in experiment [11], -0.26%; in [12] it was -0.32%. In addition, the inhibition was 1.78% in experiment [13]; -0.48% in [14]; 0.53% in [15]; 2.69% in [16]; 8.22% in experiment [17]; 0.31% in experiment [18]. The inhibition is -1.64% in experiment [19] and 1% in [20].
As to `N#Cc1ccc2c(-c3ccnc(NC4CC4)n3)c(-c3ccc(F)cc3)nn2c1`, the inhibition in experiment [1] is 1.49%; in experiment [2] it was -0.67%; in experiment [3], 3.58%; in experiment [4] it was -0.74%; in [5] it was 6.61%; in experiment [6], 0.92%. For the same compound, the inhibition in experiment [7] was 0.32%; in [8], 0.94%; in [9], 5.29%; in experiment [10] it was -4.43%; in [11] it was -4.53%; in experiment [12], -1.08%. The inhibition was -3.55% in experiment [13]; 1.17% in [14]; 2.56% in experiment [15]; -1.17% in [16]; 2.88% in experiment [17]; -0.25% in experiment [18]. Besides, the inhibition in experiment [19] is -2.34%; in [20], 1.65%.
In the case of `Cc1cc(O)cc(C)c1/C=C/c1cncc(C(=O)OC(C)(C)C)c1`, the inhibition was found to be 4.07% in experiment [1]; 9.34% in [2]; 38.4% in experiment [3]; 5.51% in experiment [4]; 31.9% in experiment [5]; 3.06% in [6]. Further, the inhibition is 5.54% in experiment [7]; 8.31% in experiment [8]; 36.2% in experiment [9]; -3.22% in [10]; -3.72% in [11]; 4.36% in [12]. For the same compound, the inhibition in [13] was 21.7%; in [14], 9.3%; in [15], 47.3%; in [16], 18.1%; in experiment [17], 67.5%; in experiment [18], 0.92%. Also, the figures for the inhibition in [19] and in [20] were 12.8% and 7.62%, respectively.

(Values after ChEMBL document CHEMBL1961873, “Compounds: GSK PKIS; Assays: Nanosyn kinase panel” (2012).)
